# Test results: PubChem BioAssay (EPA / NIEHS)
# Where “and” joins values, the source holds several entries; their conditions need not be identical. Identical values can stand only once. Inconclusive results are not listed. The source holds several records for some structures; these can differ, active in one and inactive in another. Calls of active or inactive are those of the source. Rule for the calls, unless noted: active = hit-call score of the fitted dose curve at least 0.9, where 1 is the maximum; inconclusive = response in the unintended direction; inactive = score below 0.9.
# How the values were obtained:
# [1] = molecular target: Retinoic acid receptor RXR-alpha (Homo sapiens) (UniProt P19793); test: OT_NURR1_NURR1RXRa_0480: Odyssey Thera (OT) 8-hour HEK293T Protein Complementation Assay for Nurr1/retinoid X receptor (RXR) (AID 2283385)
# Chain of Retinoic acid receptor RXR-alpha (Homo sapiens) (P19793 whole entry, looked up, the tested form may be a part): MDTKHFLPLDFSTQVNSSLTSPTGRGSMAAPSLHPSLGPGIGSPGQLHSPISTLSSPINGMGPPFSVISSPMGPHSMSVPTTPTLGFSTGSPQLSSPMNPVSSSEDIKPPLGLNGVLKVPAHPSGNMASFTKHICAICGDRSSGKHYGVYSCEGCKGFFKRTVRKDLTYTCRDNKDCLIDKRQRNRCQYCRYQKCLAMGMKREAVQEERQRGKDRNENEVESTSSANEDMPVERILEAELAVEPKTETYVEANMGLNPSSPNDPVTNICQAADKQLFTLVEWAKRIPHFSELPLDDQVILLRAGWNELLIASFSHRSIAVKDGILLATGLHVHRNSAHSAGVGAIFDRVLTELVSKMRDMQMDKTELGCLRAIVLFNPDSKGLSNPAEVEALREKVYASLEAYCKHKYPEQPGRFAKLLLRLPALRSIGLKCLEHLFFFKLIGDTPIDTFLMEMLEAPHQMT
# Procedure, shortened: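 Compounds are applied to HEK293T cells carrying Nurr1 and RXRα linked to reporter fragments. After 8 h, fluorescence intensity reports heterodimer formation, with DMSO as baseline.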
# [2] = molecular target: Retinoic acid receptor RXR-alpha (Homo sapiens) (UniProt P19793); test: OT_NURR1_NURR1RXRa_1440: Odyssey Thera (OT) 24-hour HEK293T Protein Complementation Assay for Nurr1/retinoid X receptor (RXR) (AID 2283386)
# Procedure, shortened: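 Measured as fluorescence from a reconstituted split reporter, this 24 h HEK293T complementation assay scores compound-induced gain of Nurr1/RXRα association relative to DMSO.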
# [3] = molecular target: Peroxisome proliferator-activated receptor gamma (Homo sapiens) (UniProt P37231); test: OT_PPARg_PPARgSRC1_0480: Odyssey Thera (OT) 8-hour Protein-Complementation Assay for Peroxisome Proliferator-activated Receptor Gamma / SRC-1 Co-activator (AID 2283387);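 note: nuclear to cytoplasmic split Venus YFP fluorescence ratio reporting PPARg SRC-1 interaction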
# Chain of Peroxisome proliferator-activated receptor gamma (Homo sapiens) (P37231 whole entry, looked up, the tested form may be a part): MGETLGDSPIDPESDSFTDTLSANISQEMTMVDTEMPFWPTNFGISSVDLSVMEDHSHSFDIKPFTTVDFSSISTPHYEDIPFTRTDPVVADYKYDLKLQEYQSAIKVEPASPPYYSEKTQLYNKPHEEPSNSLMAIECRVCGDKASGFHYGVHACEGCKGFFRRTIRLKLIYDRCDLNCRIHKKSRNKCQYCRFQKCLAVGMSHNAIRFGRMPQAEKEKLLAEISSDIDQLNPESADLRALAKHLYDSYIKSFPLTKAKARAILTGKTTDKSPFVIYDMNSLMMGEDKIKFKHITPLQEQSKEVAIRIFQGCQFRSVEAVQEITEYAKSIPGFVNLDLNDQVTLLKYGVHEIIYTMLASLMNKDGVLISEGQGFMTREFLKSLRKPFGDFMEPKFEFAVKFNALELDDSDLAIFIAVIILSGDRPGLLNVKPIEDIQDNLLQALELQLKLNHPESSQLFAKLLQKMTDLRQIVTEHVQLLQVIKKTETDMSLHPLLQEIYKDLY
# Procedure, shortened: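 Read-out: 488 nm N/C fluorescence ratio from complemented Venus YFP fragments, ≥350 cells per image, gain-of-signal fitted against DMSO baseline. Fusions of PPARg/SRC-1 with IFP1/IFP2 expressed transiently in HEK293T; compounds applied 8 h.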
# [4] = molecular target: Peroxisome proliferator-activated receptor gamma (Homo sapiens) (UniProt P37231); test: OT_PPARg_PPARgSRC1_1440: Odyssey Thera (OT) 24-hour Protein-Complementation Assay for Peroxisome Proliferator-activated Receptor Gamma/ SRC-1 Co-activator (AID 2283388);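 note: nuclear to cytoplasmic ratio of reconstituted Venus YFP fluorescence in fixed imaged cells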
# Procedure, shortened: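 Readout: nuclear-to-cytoplasmic 488 nm fluorescence ratio, ≥350 cells per image, 8 images per well, after 24 h compound exposure of HEK293T expressing PPARg/SRC-1 split-YFP fusions. Activity fitted in positive direction against DMSO.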
# [5] = CEETOX_H295R_OHPREG: CeeTox H295R High-throughput Steroidogenesis Assay for OH-Pregnenolone (OHPREG) (AID 2283434; active = hit-call score of the fitted dose curve at least 0.9, where 1 is the maximum; inactive = score below 0.9); details: actives raise or lower the signal
# Procedure, shortened: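 H295R cells pre-stimulated 48 h with 10 uM forskolin, then exposed 48 h to chemical in 0.1% DMSO. 17alpha-hydroxypregnenolone in medium quantified by MTBE extraction and HPLC-MS/MS; bidirectional fit versus DMSO, viability checked by MTT.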
# [6] = CEETOX_H295R_OHPROG: CeeTox H295R High-throughput Steroidogenesis Assay for OH-Progesterone (OHPROG) (AID 2283435; active = hit-call score of the fitted dose curve at least 0.9, where 1 is the maximum; inactive = score below 0.9;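 for AC50: human adrenal H295R cells primed 48 h with 10 µM forskolin; 17alpha-hydroxyprogesterone secreted into medium measured by HPLC-MS/MS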); details: actives raise or lower the signal
# Procedure, shortened: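 Secreted 17alpha-hydroxyprogesterone is read by tandem MS from media of forskolin-primed H295R cells dosed with chemical for 48 h. Activity is fitted in both directions against DMSO baseline; cytotoxic concentrations are re-tested diluted.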
# [7] = CEETOX_H295R_11DCORT: CeeTox H295R High-throughput Steroidogenesis Assay for 11-Deoxycortisol (11DCORT) (AID 2283432; active = hit-call score of the fitted dose curve at least 0.9, where 1 is the maximum; inactive = score below 0.9;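 note: 11-deoxycortisol secreted into the medium measured by LC-MS/MS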); details: actives raise or lower the signal
# Procedure, shortened: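 H295R cells; 10 uM forskolin prestim 48 h; compound in 0.1% DMSO 48 h; media extracted with MTBE; 11-deoxycortisol by LC-MS/MS, 7-point standard curve; gain/loss vs DMSO baseline; viability by MTT in same wells.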
# [8] = CEETOX_H295R_CORTIC: CeeTox H295R High-throughput Steroidogenesis Assay for Corticosterone (CORTIC) (AID 2283437; active = hit-call score of the fitted dose curve at least 0.9, where 1 is the maximum; inactive = score below 0.9;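 note: corticosterone secreted into medium quantified by mass spectrometry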); details: actives raise or lower the signal
# Procedure, shortened: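 H295R adrenal cells prestimulated 48 hours with 10 uM forskolin, then exposed 48 hours to chemical in 0.1% DMSO. Corticosterone in medium measured by HPLC-MS/MS after MTBE extraction; MTT viability in the same wells; bidirectional fit versus DMSO.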
# [9] = CEETOX_H295R_ANDR: CeeTox H295R High-throughput Steroidogenesis Assay for Androstenedione (ANDR) (AID 2283436; active = hit-call score of the fitted dose curve at least 0.9, where 1 is the maximum; inactive = score below 0.9); details: actives raise or lower the signal
# Procedure, shortened: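 H295R cells, following OECD 456 with minor changes, exposed to chemicals for 48 h. Androstenedione in the medium was quantified by HPLC-MS/MS after MTBE extraction. Fitting was bidirectional versus DMSO; chemicals were diluted until MTT viability was ≥70%.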
structure (smiles),measurement,setting,value
COc1cc(-c2ccc(N)c(OC)c2)ccc1N,outcome,[1],inactive
same,AC50,[2],67.1 µM (active) and 41.3 µM (active) and 50 µM (active)
same,outcome,[2],inactive
same,outcome,[3],inactive
same,outcome,[4],inactive
same,AC50,[5],82.6 µM (active)
same,outcome,[5],inactive
same,AC50,[6],1.9 µM (active)
same,outcome,[6],inactive
ClC(Cl)=C(Cl)C(Cl)=C(Cl)Cl,outcome,[1],inactive
same,outcome,[2],inactive
same,outcome,[3],inactive
COc1ccc(C=O)cc1,outcome,[1],inactive
same,outcome,[3],inactive
O=C/C=C/c1ccccc1,outcome,[1],inactive
same,outcome,[2],inactive
same,outcome,[3],inactive
C[C@]12CCC(=O)C[C@@H]1CC[C@@H]1[C@@H]2CC[C@]2(C)[C@@H](O)CC[C@@H]12,outcome,[1],inactive
same,AC50,[2],40.3 µM (active)
same,outcome,[2],inactive
same,outcome,[3],inactive
same,outcome,[4],inactive
same,AC50,[5],0.0791 µM (active)
same,outcome,[6],inactive
O=C(O)C(Cl)(Cl)Cl,outcome,[1],inactive
same,outcome,[2],inactive
same,outcome,[3],inactive
same,outcome,[4],inactive
CCCCCCCCSC(=O)Oc1cc(Cl)nnc1-c1ccccc1,outcome,[1],inactive
same,outcome,[3],inactive
same,outcome,[4],inactive
C[C@]12CC[C@H](O)CC1=CC[C@@H]1[C@@H]2CC[C@]2(C)C(=O)CC[C@@H]12,outcome,[1],inactive
same,outcome,[2],inactive
same,AC50,[7],41.1 µM (active)
same,AC50,[5],14.1 µM (active)
same,AC50,[6],1.13 µM (active)
same,outcome,[8],inactive
C=CCc1ccc(OC)cc1,outcome,[1],inactive
same,outcome,[2],inactive
same,outcome,[3],inactive
Cc1ccccc1C(=O)Nc1cccc(OC(C)C)c1,outcome,[1],inactive
same,outcome,[3],inactive
CN(CCCC(=O)c1cccnc1)N=O,outcome,[9],inactive
